Drawing on PubChem BioAssay (NCI), this text covers growth inhibition for 39 compounds.

The panel holds about 79,000 compounds, 15% with a hit somewhere; the sample as a whole holds those more often. Activity calls are given as the source filed them. Rule as the data show it: active = growth inhibition above about 70%; inactive = the rest.

A short description of the assay: NCI Yeast Anticancer Drug Screen. Data for the wt2 strain (AID 169).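 Also: 0% = growth of vehicle-treated yeast cultures.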 As to conditions: S. cerevisiae wt2 strain growth inhibition; at 1.2 µM; active compounds read high. In short, it runs like this: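 Compound exposure of yeast; growth compared with vehicle controls; inhibition reported.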
For the compound `CCCc1cc(C(=O)OCC)cc(CCC)c1O`, the growth inhibition is -1% (inactive).
As to `CC(C)[N+]([O-])(CCCNc1c2ccccc2nc2cccc([N+](=O)[O-])c12)C(C)C`, the growth inhibition is 1% (inactive).
The result for `COc1cc2c3c(cccc3c1)C(=O)N(CCN(C)C)C2=O` reads -2% (inactive).
For `NC(=O)NN=C(CS)CS`, the growth inhibition was 0% (inactive).
With `Cc1ccc(NC(=O)/C(Cl)=C(\Cl)C(=O)O)cc1C` the figure was 0% (inactive); with `CCN(CC)CC[n+]1ccc2c(C)c3[nH]c4ccc(O)cc4c3c(C)c2c1`, 0% (inactive); with `CC(CC(C)(C)[N+](C)(C)C)[N+](C)(C)C` (centres undefined), -1% (inactive).
Turning to `COc1ccc(OC)c2cc3ccccc3cc12`, the growth inhibition was -23% (inactive).
Take `Nc1ncncc1C(C1=C(O)COC1=O)C1=C(O)COC1=O`: the growth inhibition was 1% (inactive).
`CSC1=NNC(SC)=NN1`: the growth inhibition was -2% (inactive).
As to `Cc1c(Cl)ccc2c1S(=O)(=O)c1cccc(Cl)c1-2`, the growth inhibition was -10% (inactive).
In the case of `[O-][n+]1c2ccc(O)cc2nc2ccc(Cl)cc21`, the growth inhibition is 5% (inactive).
In the case of `COc1ccc2ccc3ccccc3c2c1C=O`, the growth inhibition is -3% (inactive).
In the case of `Nc1ccc2c(c1)C(=O)c1cccc(N)c1C2=O`, the growth inhibition is -2% (inactive).
Take `O=C(c1ccc(Cl)cc1Cl)C(Cl)Cl`: the growth inhibition was -8% (inactive).
Take `COc1cc(C(=O)/C=C/c2ccccc2O)ccc1O`: the growth inhibition is -24% (inactive).
With `O=Cc1cccc2ccc3ccccc3c12` the figure was -2% (inactive).
For the compound `O=C(Nc1ccc(Cl)cc1)OCC#CCCl`, the growth inhibition is 95% (active).
On to `Cn1ccnc1Oc1ccc(Cl)cc1`, for which the growth inhibition is -7% (inactive).
For `c1ccc2c(c1)C(=NCCCN1CCCCCC1)c1cccn1-2`, the growth inhibition was -2% (inactive).
The result for `C/C(=N\O)C1CC2C=C(C#N)C1N(Cc1ccccc1)C2` (centres undefined) reads -1% (inactive); that for `O=[N+]([O-])C(=C(Sc1ccccc1)Sc1ccccc1)C(Cl)=C(Cl)Cl`, 1% (inactive).
`CCCCCCCCCC/C=C\C(=O)O`: the growth inhibition was -14% (inactive).
`COc1ccc(N=C2C(=O)Nc3ccc(Br)cc32)cc1`: the growth inhibition is 19% (inactive).
As for `COc1ccccc1C(=O)OCC1CCCN2CCCCC12` (centres undefined), the growth inhibition was -18% (inactive).
On to `CC(C)(Br)C(=O)/C=C/c1ccc(Cl)c(Cl)c1`, for which the growth inhibition was -5% (inactive).
`Nc1ccccc1CC(O)C(=O)O` (centres undefined): the growth inhibition was 2% (inactive).
`CC(=O)N/N=C/C(C)(C)C(C)(C)/C=N/NC(C)=O`: the growth inhibition is -1% (inactive).
With `CN(C)c1nc2sc3c(c2c(=O)o1)CCCC3` the figure was -1% (inactive); with `CC(C)OC(=O)Oc1ccccc1OC(=O)OC(C)C`, -3% (inactive); with `Cc1ccc(N)c(S)c1`, -48% (inactive).
With `O=C(O)c1ccccc1NC(=S)c1ccccc1` the figure was -1% (inactive); with `COC(=O)c1ccc(NCC2=CC(=O)C=CC2=O)cc1O`, 20% (inactive); with `NC(N)=N/N=C\c1c2ccccc2cc2ccccc12`, -47% (inactive).
With `COC(=O)CSSCc1ccc([N+](=O)[O-])cc1` the figure was 1% (inactive).
`CCS(=O)(=O)c1ccc(/C=C/C=N/NC(=S)NCC(C)C)cc1`: the growth inhibition is -8% (inactive).
Regarding `N#CC(C(=O)Nc1ccccc1)C1=C(Cl)C(=O)c2ccccc2C1=O` (centres undefined), the growth inhibition was -3% (inactive).
Turning to `C[C@H](CCC(=O)NN)[C@H]1CC[C@H]2[C@@H]3CC[C@@H]4C[C@H](O)CC[C@]4(C)[C@H]3CC[C@]12C`, the growth inhibition was -2% (inactive).
On to `CC[n+]1ccc2c(C)c3[nH]c4ccc(O)cc4c3c(C)c2c1`, for which the growth inhibition is -5% (inactive).
